An excerpt weighted towards active compounds, which were near 8.3% of everything screened.
HCMV inh: human cytomegalovirus inhibition. HFF cells, HCMV-luciferase reporter, 72 h; active compounds read low. activity change, negative = inhibition, % at 57.5 µM. hit rate 4.5% among 410,000. AID 1259415; in the data active = activity change below about -60%; inconclusive = no clear call, values can overlap the other calls; inactive = above about -39%
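Inhibition of viral replication was scored as loss of reporter luminescence in HFFs infected with HCMV-luciferase (MOI 1 PFU/cell) for 72 h; compounds tested at 2 doses, normalized to buffer and Salinomycin controls.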
HCV inhibitor: HCV inhibition. hit rate 3.4% among 340,000. Huh7.5.1 HCVcc-Cre infection, luciferase reporter, 44 h. Potency, µM (series often up to 41.8 µM), usual class: inhibitors
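Whole-lifecycle infectious HCVcc-Cre system; cells 1,000/well, compound then virus (~0.5 moi) added 4 h after plating, 44 h culture. Luciferase read 15 sec following 15 min substrate incubation, room temp.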
Giardia FBPA inh: blocks Giardia fructose-bisphosphate aldolase activity; Potency, µM (doses to about 59.6 µM), actives largely listed as inhibitors; purified Giardia FBPA; A8B2U2; AID 2451; hit rate 0.71% among 290,000; also: nearly all actives have a fitted effect of over 55% in size
Target sequence (A8B2U2 whole entry, looked up): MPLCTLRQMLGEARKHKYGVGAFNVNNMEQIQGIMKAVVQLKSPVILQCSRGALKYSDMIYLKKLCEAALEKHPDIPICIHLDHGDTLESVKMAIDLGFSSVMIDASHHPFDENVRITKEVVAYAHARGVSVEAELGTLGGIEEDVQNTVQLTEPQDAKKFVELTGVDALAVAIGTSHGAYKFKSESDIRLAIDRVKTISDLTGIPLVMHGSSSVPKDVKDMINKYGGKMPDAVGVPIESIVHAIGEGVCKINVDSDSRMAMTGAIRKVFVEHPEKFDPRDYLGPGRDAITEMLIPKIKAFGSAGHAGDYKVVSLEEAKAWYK
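40 nM FBPA preincubated 10 min at RT with compound (up to 57.5 uM final), then substrate plus GAPDH/TPI/NAD/arsenate coupling and diaphorase/resazurin added. Fluorescence read after 20 min at RT, 525/598 nm.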
Lassa entry inh: Lassa virus entry inhibition; AID 540256; hit rate 1.2% among 300,000; Lassa virus pseudotype entry inhibition, cell reporter; Potency, µM (top dose mostly 37.9 µM), actives largely listed as inhibitors; calls by dose curve; tested in HEK293 cells; also: nearly all actives have a fitted effect of over 50% in size
MARV entry inh: inhibitors of Marburg virus binding or cell entry. Marburg virus pseudotyped entry inhibition, cell reporter. hit rate 1.8% among 300,000. Potency, µM (doses to about 37.8 µM), actives largely listed as inhibitors; calls by dose curve; tested in HEK293 cells
FMDV antiviral: foot and mouth disease virus antiviral activity | FMDV antiviral cell-based qHTS | Potency, µM (series often up to 57.9 µM), most hits filed as inhibitors | hit rate 1.2% among 410,000 | AID 1159524; calls by dose curve; tested in HEK293T cells; also: read-out not given here; nearly all actives have a fitted effect of over 45% in size
Of the large screens only hits and unclear results are named; the others gave an inactive call; ! = a repeat was not active. Unless noted, calls follow the shape of the dose curve; as a rule, active = well fitted curve in the direction sought with a large enough effect; inconclusive = small, poorly fitted or top-dose-only effect, or another doubt; inactive = no such curve, though single readings can be large; an effect the other way counts as inactive or inconclusive.

O=C(NCCc1ccc(Cl)cc1)C(=O)NCC(c1cccs1)S(=O)(=O)c1cccs1 (centres undefined)	Lassa entry inh inconclusive, FMDV antiviral inconclusive (no result: HCV inhibitor, Giardia FBPA inh, MARV entry inh)
O=C(NCc1cccc(Br)c1)c1cccn1-c1nnc(N2CCCCC2)s1	none (no result: HCV inhibitor, Giardia FBPA inh, MARV entry inh)
Cc1ccc(-c2nc3ccc([N+](=O)[O-])cc3[nH]2)cc1	HCV inhibitor inconclusive, Giardia FBPA inh inconclusive (no result: Lassa entry inh, MARV entry inh)
COC(=O)CCN(C(=O)C1CCN(S(=O)(=O)c2c(C)noc2/C=C/c2ccccc2F)CC1)c1ccccc1	none (no result: HCV inhibitor, Giardia FBPA inh, MARV entry inh)
O=C(CSc1nc(-c2ccccc2)c2ccccc2n1)Nc1ccc(F)cc1	none (no result: HCV inhibitor, Giardia FBPA inh)
CCOc1ccc(S(=O)(=O)Nc2cc(OC)ccc2OC)cc1	HCMV inh -64, Lassa entry inh inconclusive, MARV entry inh inconclusive
CCN(CCOC(=O)Nc1ccc(Cl)cc1)C(=O)Nc1ccc(Cl)cc1	none (no result: HCV inhibitor, Giardia FBPA inh, Lassa entry inh, MARV entry inh, FMDV antiviral)
N#Cc1ccc(NC(=O)COCc2cc(-c3ccc4c(c3)OCO4)on2)cc1	none (no result: HCV inhibitor, Giardia FBPA inh, MARV entry inh)
CC(C)CC(=O)Nc1ccc(S(=O)(=O)N2CC3CC(C2)c2cccc(=O)n2C3)cc1 (centres undefined)	MARV entry inh inconclusive (no result: Giardia FBPA inh)
CCOC(=O)c1ccccc1NS(=O)(=O)c1ccc(OCC)cc1	HCV inhibitor inconclusive, Lassa entry inh 2.6µM, MARV entry inh inconclusive
COc1ccc(OC)c(NS(=O)(=O)c2ccc(N3CCCC3=O)cc2)c1	HCMV inh -73, Lassa entry inh inconclusive, MARV entry inh inconclusive
COC(=O)C1=C(c2ccc(OCc3ccccc3)cc2)C[C@@H]2CC[C@H]1N2C(=O)NCc1cccc(C(F)(F)F)c1	HCV inhibitor 13µM (no result: Giardia FBPA inh, Lassa entry inh, MARV entry inh)
COc1ccc(CCNS(=O)(=O)c2ccc(N3CCCC3=O)cc2)cc1	HCV inhibitor inconclusive, Lassa entry inh inconclusive, MARV entry inh inconclusive (no result: Giardia FBPA inh)
COc1cnc(-c2ccccn2)nc1Sc1cccc(Cl)c1	HCMV inh -64, HCV inhibitor 7.1µM, Lassa entry inh inconclusive, MARV entry inh inconclusive
COc1ccc(OC)c(NS(=O)(=O)c2ccc(SC)cc2)c1	HCV inhibitor inconclusive, Lassa entry inh inconclusive, MARV entry inh inconclusive
NC(=O)c1ccc(N2CCN(c3ccc(O)cc3)CC2)c([N+](=O)[O-])c1	HCMV inh -66, HCV inhibitor inconclusive, MARV entry inh inconclusive, FMDV antiviral inconclusive
Cc1cccc(NC(=O)c2cc(S(=O)(=O)NCc3ccc4c(c3)OCO4)ccc2F)c1C	none (no result: HCV inhibitor, Giardia FBPA inh, MARV entry inh)
Nc1nc2ccc([N+](=O)[O-])cc2[nH]1	none (no result: Lassa entry inh, MARV entry inh)
NC(=O)c1ccc(N2CCN(S(=O)(=O)c3ccccc3)CC2)c([N+](=O)[O-])c1	HCMV inh -90, HCV inhibitor 2.8µM, Lassa entry inh 2µM, FMDV antiviral 16µM
COC(=O)C1=C(c2cccc(C#N)c2)C[C@@H]2CC[C@H]1N2C(=O)NCc1cc(C)oc1C(F)(F)F	HCMV inh -71, HCV inhibitor inconclusive (no result: Giardia FBPA inh, Lassa entry inh, MARV entry inh)
O=[N+]([O-])c1ccc2nc(-c3ccccc3[N+](=O)[O-])[nH]c2c1	none
CCOc1ccccc1NC(=O)C1CCN(S(=O)(=O)c2c(C)noc2/C=C/c2ccco2)CC1	Lassa entry inh inconclusive (no result: HCV inhibitor, Giardia FBPA inh)
c1cc(Nc2cccc3nccnc23)c2nccnc2c1	Lassa entry inh inconclusive, MARV entry inh inconclusive
C=CCn1c(=O)[nH]c2cc(C(=O)N3CCN(c4ccc(C(C)=O)cc4)CC3)ccc2c1=O	HCV inhibitor inconclusive, Lassa entry inh inconclusive, FMDV antiviral 14µM
Fc1ccc(Nc2cccc3nccnc23)cc1	HCMV inh -64, HCV inhibitor inconclusive, MARV entry inh inconclusive
CCOc1ccccc1/C=C/c1onc(C)c1S(=O)(=O)N1CCC(C(=O)N(CC)CC)CC1	HCMV inh active!, HCV inhibitor inconclusive, Lassa entry inh inconclusive (no result: Giardia FBPA inh, MARV entry inh)
CCOC(=O)c1ccc(NS(=O)(=O)c2cc(-c3onc(C)c3C)ccc2C)cc1	none (no result: HCV inhibitor, Giardia FBPA inh, MARV entry inh)
O=[N+]([O-])c1cccc(-c2nc3ccc([N+](=O)[O-])cc3[nH]2)c1	HCV inhibitor 14µM, Giardia FBPA inh inconclusive, MARV entry inh inconclusive
O=[N+]([O-])c1cccc(S(=O)(=O)c2ccc(N3CCCCC3)c([N+](=O)[O-])c2)c1	HCV inhibitor 8.9µM, FMDV antiviral inconclusive
O=[N+]([O-])c1ccc2nc(-c3ccc(Cl)cc3)[nH]c2c1	HCMV inh -62, Lassa entry inh inconclusive, MARV entry inh inconclusive
COc1cnc(-c2ccccn2)nc1Oc1ccc(Cl)c2ccccc12	HCMV inh -100, HCV inhibitor inconclusive, Lassa entry inh inconclusive, MARV entry inh inconclusive, FMDV antiviral 3.2µM

Bioassay records from PubChem.
